Laboratory results: PubChem BioAssay (EPA / NIEHS)
Active and inactive are the calls of the source. The calls were made as follows: active = hit-call score of the fitted dose curve at least 0.9, where 1 is the maximum; inactive = score below 0.9.

How the values were obtained:
[1] = biological target: CCAAT/enhancer-binding protein beta (Homo sapiens) (UniProt P17676); assay: ATG_C_EBP_CIS: Attagene CIS-FACTORIAL HepG2 Assay for human CCAAT/Enhancer Binding Protein (C/EBP) beta (AID 2282927); settings: HepG2 Attagene cis-factorial transcription factor reporter; actives raise or lower the signal
Sequence of CCAAT/enhancer-binding protein beta (Homo sapiens) (P17676 whole entry, looked up): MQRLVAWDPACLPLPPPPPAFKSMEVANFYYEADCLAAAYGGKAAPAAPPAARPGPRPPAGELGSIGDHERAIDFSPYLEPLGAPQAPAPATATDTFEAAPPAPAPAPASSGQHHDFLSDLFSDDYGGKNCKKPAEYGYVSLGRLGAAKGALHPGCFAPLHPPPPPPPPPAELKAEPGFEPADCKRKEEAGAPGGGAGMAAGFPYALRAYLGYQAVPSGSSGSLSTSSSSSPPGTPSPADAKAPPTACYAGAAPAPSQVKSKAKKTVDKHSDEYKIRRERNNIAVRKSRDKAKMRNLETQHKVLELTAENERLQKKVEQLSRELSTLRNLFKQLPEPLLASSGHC
In short: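 Transiently transfected HepG2 (MRTU library, endogenous TF-driven promoters); 24 h dosing; total RNA → oligo(dT) RT → PCR → 6-FAM primer extension → HpaI digest → CE; fit bidirectionally vs DMSO.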

[2] = ATG_CMV_CIS: Attagene CIS-FACTORIAL HepG2 Assay for human CMV (Internal Marker) (AID 2282928); settings: HepG2 CMV promoter reporter, transcription factor profiling; actives raise or lower the signal;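 also: endpoint acts as a background internal control marker rather than a target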
In short: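 Cell system: HepG2, transiently transfected multiple reporter units under cis promoters. Exposure: 24 h. Detection: RT-PCR, FAM labeling, HpaI digestion, capillary electrophoresis. Analysis: bidirectional, DMSO baseline.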

[3] = ATG_AP_2_CIS: Attagene CIS-FACTORIAL HepG2 Assay for human Activator Protein 2 (AP-2) (AID 2282932); settings: HepG2 AP-2 cis-reporter, Attagene transcription factor profiling; actives raise or lower the signal
In short: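 Multiplexed mRNA reporter assay in HepG2: cis-regulated units report endogenous factor activity after 24 h treatment. Fluorescence from capillary electrophoresis of RT-PCR products gives the signal, with DMSO as baseline.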

[4] = ATG_BRE_CIS: Attagene CIS-FACTORIAL HepG2 Assay for human Bone Morphogenetic Protein (BMP) Response Element (BRE) (AID 2282933); settings: HepG2 BMP response element reporter, Attagene transcription factor profiling; actives raise or lower the signal
In short: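 Transient MRTU transfection of human HepG2 liver cells; 24 h compound treatment; total RNA isolated, reverse-transcribed, PCR-amplified, 6-FAM labelled, HpaI-cut, capillary electrophoresis. DMSO = negative control/baseline, bidirectional fit.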

[5] = biological target: Transcription factor E2F1 (Homo sapiens) (UniProt Q01094); assay: ATG_E2F_CIS: Attagene CIS-FACTORIAL HepG2 Assay for human E2F Transcription Factor 1 (AID 2282935); settings: HepG2 Attagene cis-reporter, E2F reporter RNA transcripts; actives raise or lower the signal
Sequence of Transcription factor E2F1 (Homo sapiens) (Q01094 whole entry, looked up): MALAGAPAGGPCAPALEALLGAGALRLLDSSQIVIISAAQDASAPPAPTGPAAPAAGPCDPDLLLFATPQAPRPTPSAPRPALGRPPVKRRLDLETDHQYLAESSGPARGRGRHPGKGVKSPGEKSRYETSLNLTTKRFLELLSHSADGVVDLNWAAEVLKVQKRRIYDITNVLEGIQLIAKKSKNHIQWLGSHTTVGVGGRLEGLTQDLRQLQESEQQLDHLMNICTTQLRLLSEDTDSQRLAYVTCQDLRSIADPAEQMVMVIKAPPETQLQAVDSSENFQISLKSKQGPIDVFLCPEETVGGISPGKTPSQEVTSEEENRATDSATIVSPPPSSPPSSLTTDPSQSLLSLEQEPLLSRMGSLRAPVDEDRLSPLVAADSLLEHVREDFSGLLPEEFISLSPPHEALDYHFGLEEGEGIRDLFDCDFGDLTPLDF
In short: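 Measures reporter transcript levels via RT-PCR with capillary electrophoresis detection in HepG2 cells harboring cis-regulated reporter units; 24 h post-dose; bidirectional curve fitting with DMSO as baseline.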

[6] = ATG_E_Box_CIS: Attagene CIS-FACTORIAL HepG2 Assay for human Enhancer Box (E-box) (AID 2282936); settings: HepG2 E-box cis-reporter transcription, actives raise or lower the signal
In short: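 First, HepG2 cells receive multiple cis-regulated reporter constructs by transient transfection. Next, chemicals are applied for 24 h. Finally, reporter mRNA is quantified via RT-PCR and capillary electrophoresis, with DMSO as baseline.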

[7] = ATG_M_61_CIS: Attagene CIS-FACTORIAL HepG2 Assay for M61 Transcription Factor (Internal Marker) (AID 2282937); settings: HepG2 Attagene CIS-FACTORIAL M61 internal marker reporter; actives raise or lower the signal
In short: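 Readout: fluorescent reporter mRNA fragments resolved by capillary electrophoresis after RT-PCR. Transiently transfected human HepG2 cells carried MRTU constructs reporting endogenous TF activity; 24 h chemical exposure; gain or loss of signal fitted relative to DMSO.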

[8] = ATG_EGR_CIS: Attagene CIS-FACTORIAL HepG2 Assay for human Early Growth Response 1 (EGR1) (AID 2282938); settings: HepG2 Attagene CIS-FACTORIAL EGR reporter mRNA; actives raise or lower the signal
In short: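 Read-out: fluorescent reporter-mRNA fragments resolved by capillary electrophoresis after RT-PCR, 24 h post-dose in transiently transfected HepG2. Endogenous transcription-factor activity reported via cis-element-regulated reporter units; gain or loss fitted relative to DMSO.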

[9] = ATG_M_19_CIS: Attagene CIS-FACTORIAL HepG2 Assay for M19 Transcription Factor (Internal Marker) (AID 2282939); settings: HepG2 Attagene CIS-FACTORIAL M19 internal marker reporter; actives raise or lower the signal
In short: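 Transfect HepG2 with MRTU reporter library → dose chemical, 24 h → isolate total RNA, reverse-transcribe with oligo(dT) → PCR, 6-FAM label, HpaI cut (2 h, 37 C) → capillary electrophoresis. Bidirectional fit vs DMSO.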

[10] = ATG_FoxO_CIS: Attagene CIS-FACTORIAL HepG2 Assay for human Forkhead box O (FoxO) (AID 2282943); settings: HepG2 Attagene cis-reporter, FoxO element, mRNA; actives raise or lower the signal
In short: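 Read-out: fluorescence of 6-FAM-labelled reporter cDNA fragments resolved by capillary electrophoresis. Transiently transfected HepG2 cells were dosed for 24 h; activity fitted in both directions relative to DMSO controls.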

[11] = ATG_GATA_CIS: Attagene CIS-FACTORIAL HepG2 Assay for human GATA Binding Protein (AID 2282944); settings: HepG2 GATA cis-element reporter, Attagene multiplex mRNA; actives raise or lower the signal
In short: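 Transient MRTU transfection, HepG2, 24 h compound exposure. Total RNA → oligo(dT) RT → PCR → 6-FAM primer extension → HpaI cut → CE. Bidirectional fit vs DMSO.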

[12] = ATG_GLI_CIS: Attagene CIS-FACTORIAL HepG2 Assay for human Zinc Finger Protein GLI1 (AID 2282945); settings: HepG2, Attagene cis-factorial reporter mRNA, GLI element; actives raise or lower the signal
In short: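 Transiently transfected HepG2 cells report endogenous transcription factor activity via cis-element-driven reporter units. After 24 h compound exposure, reporter mRNA was measured by RT-PCR with capillary electrophoresis; bidirectional fitting against DMSO baseline.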

[13] = ATG_ISRE_CIS: Attagene CIS-FACTORIAL HepG2 Assay for human Interferon Regulatory Factor 1 (IRF1) binding to an Interferon-Stimulated Response Element (ISRE) (AID 2282948); settings: HepG2 ISRE cis-reporter (Attagene), mRNA transcription readout; actives raise or lower the signal
In short: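 Quantitation relies on labelled RT-PCR fragments separated by capillary electrophoresis. Human HepG2 cells bearing cis-promoter reporter constructs were treated 24 h; DMSO served as baseline for bidirectional fitting.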

[14] = ATG_M_32_CIS: Attagene CIS-FACTORIAL HepG2 Assay for M32 Transcription Factor (Internal Marker) (AID 2282949); settings: HepG2 Attagene cis-factorial M32 reporter, mRNA; actives raise or lower the signal;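 also: background control marker of the multiplexed CIS panel rather than a real target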
In short: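 Following 24 h chemical exposure of HepG2 cells transiently expressing cis-promoter reporter constructs, reporter transcript levels were determined by RT-PCR with fluorescent labelling and capillary electrophoresis, then fitted bidirectionally against DMSO.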

[15] = ATG_M_06_CIS: Attagene CIS-FACTORIAL HepG2 Assay for M06 Transcription Factor (Internal Marker) (AID 2282950); settings: HepG2 Attagene CIS-FACTORIAL M06 internal marker reporter; actives raise or lower the signal
In short: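 Read-out is fluorescence of labelled reporter cDNA fragments resolved by capillary electrophoresis after RT-PCR. Cells: HepG2 carrying transfected cis-promoter reporter units, treated 24 h. Gain or loss of signal fitted relative to DMSO.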

[16] = ATG_MRE_CIS: Attagene CIS-FACTORIAL HepG2 Assay for human Metal Responsive Element (MRE) (AID 2282954); settings: HepG2 MRE cis-reporter transcription, Attagene multiplex; actives raise or lower the signal
In short: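 Fluorescent reporter fragments separated by capillary electrophoresis give mRNA induction for the MRE unit after 24 h treatment of transfected HepG2 cells. Endogenous transcription-factor activity is read; DMSO serves as negative control and baseline.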

[17] = ATG_PXRE_CIS: Attagene CIS-FACTORIAL HepG2 Assay for human Pregnane X Receptor Element (PXRE) (AID 2282957); settings: HepG2 Attagene CIS-FACTORIAL PXRE reporter, mRNA; actives raise or lower the signal
In short: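 Transiently transfected HepG2 cells were dosed and incubated for 24 h. RNA was then isolated, DNase-treated, reverse-transcribed and reporter sequences amplified. Labeled, HpaI-digested fragments were quantified by capillary electrophoresis against DMSO.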

[18] = ATG_Sox_CIS: Attagene CIS-FACTORIAL HepG2 Assay for human SRY-box transcription factor (SOX) (AID 2282960); settings: HepG2 Attagene cis-factorial SOX reporter, mRNA; actives raise or lower the signal
In short: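 Read-out: fluorescent RT-PCR products of SOX1-linked reporter transcripts resolved by capillary electrophoresis, fitted bidirectionally against DMSO. Transiently transfected HepG2 cells, 24 h after chemical exposure, endogenous transcription factor activity.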

[19] = biological target: Transcription factor Sp1 (Homo sapiens) (UniProt P08047); assay: ATG_Sp1_CIS: Attagene CIS-FACTORIAL HepG2 Assay for human Specificity Protein 1 (Sp1) (AID 2282961); settings: HepG2 Sp1 cis-reporter transcription, actives raise or lower the signal
Sequence of Transcription factor Sp1 (Homo sapiens) (P08047 whole entry, looked up): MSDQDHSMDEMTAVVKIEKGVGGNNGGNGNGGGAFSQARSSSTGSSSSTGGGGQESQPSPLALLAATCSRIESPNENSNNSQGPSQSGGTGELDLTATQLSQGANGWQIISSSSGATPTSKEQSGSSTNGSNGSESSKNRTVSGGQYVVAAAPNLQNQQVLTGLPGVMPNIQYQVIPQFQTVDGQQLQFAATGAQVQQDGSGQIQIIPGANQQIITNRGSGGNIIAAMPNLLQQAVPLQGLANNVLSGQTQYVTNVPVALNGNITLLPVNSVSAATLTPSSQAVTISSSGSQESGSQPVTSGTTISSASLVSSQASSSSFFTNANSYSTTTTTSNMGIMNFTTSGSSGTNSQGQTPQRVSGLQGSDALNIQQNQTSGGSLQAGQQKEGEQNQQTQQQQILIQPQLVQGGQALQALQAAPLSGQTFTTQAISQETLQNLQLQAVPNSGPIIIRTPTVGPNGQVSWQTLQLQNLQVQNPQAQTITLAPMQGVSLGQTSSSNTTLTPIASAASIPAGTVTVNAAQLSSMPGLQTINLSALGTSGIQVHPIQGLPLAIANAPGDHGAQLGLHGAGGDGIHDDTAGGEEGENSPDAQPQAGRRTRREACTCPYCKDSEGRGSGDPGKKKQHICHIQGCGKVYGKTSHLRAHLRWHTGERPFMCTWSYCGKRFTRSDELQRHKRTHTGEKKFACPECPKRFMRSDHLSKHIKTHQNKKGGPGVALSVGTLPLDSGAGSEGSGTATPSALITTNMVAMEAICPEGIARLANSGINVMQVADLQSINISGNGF
In short: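 Read-out: fluorescence of 6-FAM-labeled, HpaI-digested RT-PCR products separated by capillary electrophoresis. HepG2 cells carried transfected cis-element reporter units and were exposed to chemicals for 24 h; gain or loss of signal fitted relative to DMSO.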

[20] = ATG_SREBP_CIS: Attagene CIS-FACTORIAL HepG2 Assay for human Sterol Regulatory Element Binding (SREBP) (AID 2282962); settings: HepG2 Attagene cis-factorial SREBP reporter, mRNA; actives raise or lower the signal
In short: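 Twenty-four hours after chemical dosing of transfected HepG2 cultures, reporter RNA was converted to cDNA, amplified, end-labelled with 6-FAM and resolved by capillary electrophoresis. Responses were fitted relative to DMSO.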

Measured: AC50

Oc1ccc(Oc2ccccc2)cc1
active: [2] 44.9 µM | [16] 79 µM | [17] 26.4 µM
inactive: all other assays above

CCCCn1cc[n+](C)c1
inactive: all assays above

O=C1NC(=O)[C@@H]2CC=CC[C@H]12
inactive: all assays above

O=C(O)Cc1c[nH]c2ccccc12
active: [17] 35.4 µM
inactive: all other assays above

c1ccc(CNc2ncnc3nc[nH]c23)cc1
inactive: all assays above
